{
  "source": "PubChem BioAssay (NCI)",
  "note": "Compounds without any hit were thinned out: in the full panel of roughly 83,000, 20% have a hit.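 Single-dose data. Exposure time 48 hours. Values below 10 considered active.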 Unmarked numbers belong to inactive results. Activity calls are given as the source filed them.",
  "data": [
    {"tested_on": "RXF 393 renal", "assay": "NCI-60 one-dose screen, 48 h (100 = growth as untreated, 0 = no growth, -100 = all killed)", "settings": "10 µM unless noted", "values": [
      {"compound": "CCC(C)(C)c1ccc(OCCCCCCN2CCN(c3ccc(C)c(Cl)c3)CC2)cc1", "growth": "95.6%"},
      {"compound": "Cc1ncc(C(=O)Nc2ccc(CN3CCN(C)CC3)c(C(F)(F)F)c2)cc1C#Cc1c(N)ncc2ccccc12", "growth": "-93.9% (active)"},
      {"compound": "COc1ccc2cnc(N)c(C#Cc3cc(C(=O)Nc4ccc(CN5CCN(C)CC5)c(C(F)(F)F)c4)cnc3C)c2c1", "growth": "-12.9% (active)"},
      {"compound": "COc1ccc(-c2nc(SCC(C)C)nc(Nc3ccc(C(=O)O)cc3)c2C#N)cc1", "growth": "83.1%"},
      {"compound": "CCCCCCCCCCCCCCCCC(=O)O.CCCCCCCCCCCCCCCCCC(=O)O.CCCCCCCCCCCCCCCCCC(=O)O.CCCCCCCCCCCCCCCCCC(=O)O.CCCCCCCCCCCCCCCCCC(=O)O.CO[CH-]OC12COC1CC(O)C1(C)C(O)C(OC(C)O)C3=C(C)C(OC(=O)C(O)C([NH-])c4ccccc4)CC(O)(C(OC(=O)c4ccccc4)C21)C3(C)C.[Cu+].[Zn].[Zn].[Zn].[Zn].[Zn]", "note": "(configuration not stated)", "growth": "24.3%"},
      {"compound": "O=C1c2cc([N+](=O)[O-])ccc2-c2cc(Cl)c(NC(=O)C(F)(F)F)cc21", "growth": "87.5%"},
      {"compound": "CCCNC(=O)Oc1ccc(/C(=C(/C)Cc2ccc(OC)cc2)c2ccc(OCCN3CCCCC3)cc2)cc1", "growth": "88.7%"},
      {"compound": "CC(=O)CCS(=O)c1ccccc1", "note": "(configuration not stated)", "growth": "99.7%"},
      {"compound": "N#CC1=C(N2CCOCC2)NC2c3ccccc3Sc3ccccc3N2C1=N", "note": "(configuration not stated)", "growth": "90.7%"},
      {"compound": "CC(C)(C)OC(=O)N1C/C(=C\\c2ccccc2)C(=O)/C(=C/c2ccccc2)C1", "growth": "102%"},
      {"compound": "N#Cc1ccc(NC2c3ccccc3CC2O)cc1", "note": "(configuration not stated)", "growth": "89.6%"},
      {"compound": "CC([C@H]1CCC2C3CCC4C[C@@H](N)CC[C@]4(C)C3CC[C@@]21C)N(C)C", "note": "(some centres not stated)", "growth": "24.3%"},
      {"compound": "CCN(CC)c1ccc2nc3ccc(N=Nc4ccc(O)cc4)cc3[n+](-c3ccccc3)c2c1", "growth": "30.6%"},
      {"compound": "CC(C)CSc1nc(-c2ccc(F)cc2)c(C#N)c(N2CCCCC2)n1", "growth": "87.7%"},
      {"compound": "Cc1ccc(C(=O)Nc2ccc(CN3CCN(C)CC3)c(C(F)(F)F)c2)cc1C#Cc1cnc(N)c2ccc(C#N)cc12", "growth": "30.4%"},
      {"compound": "CCCCCN1CCN(C(CC(=O)c2ccccc2)C(=O)c2ccccc2)CC1", "note": "(configuration not stated)", "growth": "111%"},
      {"compound": "COc1ccc2cc(C(C)C(=O)Nc3ccc(S(=O)(=O)Nc4cc(C)on4)cc3)ccc2c1", "note": "(configuration not stated)", "growth": "92%"},
      {"compound": "CN1CCN(Cc2ccc(NC(=O)c3ccc(C#Cc4c(N)ncc5ccc(F)cc45)cc3)cc2C(F)(F)F)CC1", "growth": "-43.5% (active)"},
      {"compound": "CSC1=Nc2c(c(C)c(-c3ccccc3)n2CCCCl)C2=NC(=O)CN12", "growth": "94.7%"},
      {"compound": "Cc1ncc(C(=O)Nc2ccc(CN3CCN(C)CC3)c(C(F)(F)F)c2)cc1C#Cc1cnc(NC2CC2)c2ncccc12", "growth": "-90.6% (active)"},
      {"compound": "Oc1ccc([S+](c2ccc(O)cc2)c2ccc(O)cc2)cc1", "growth": "94.6%"},
      {"compound": "Oc1ccc2ccccc2c1/C=N\\Nc1ccccn1", "growth": "18.3%"},
      {"compound": "CCCNC(=O)Oc1ccc(/C(=C(/CC)Cc2ccccc2)c2ccc(OCCN(CC)CC)cc2)cc1", "growth": "66.8%"}
    ]},
    {"tested_on": "SF-268 CNS", "assay": "NCI-60 one-dose screen, 48 h (100 = growth as untreated, 0 = no growth, -100 = all killed)", "settings": "10 µM unless noted", "values": [
      {"compound": "Cc1cc(CSc2ccc(Cl)cc2)ccc1N", "growth": "70%"},
      {"compound": "CC(=O)C(CO)C(=O)Nc1ccccc1", "note": "(configuration not stated)", "growth": "107%"},
      {"compound": "Cc1nc2ccccc2c(=O)n1-c1cccc(OCc2cn(-c3cccc(O)c3)nn2)c1", "growth": "88.4%"},
      {"compound": "CCCCCCCCCCN1CC2CCCCC2C1", "note": "(configuration not stated)", "growth": "72.2%"},
      {"compound": "CCCCN(CCC)CCCCCCCCCCN1CCCc2ccccc21", "growth": "75.7%"},
      {"compound": "C/C=C(/C)C(=O)OC1C=C(CO)C(=O)C(OC(=O)/C(C)=C\\C)C1C(C)C", "note": "(configuration not stated)", "growth": "-57.3% (active)"},
      {"compound": "O=C1C(Cl)=C(Nc2ccc(Nc3ccccc3)c(NC3=C(Cl)C(=O)c4ccccc4C3=O)c2)C(=O)c2ccccc21", "growth": "72.7%"},
      {"compound": "CN1CCN(Cc2ccc(NC(=O)c3cncc(C#Cc4c(N)ncc5ccc(F)cc45)c3)cc2C(F)(F)F)CC1", "growth": "35.7%"},
      {"compound": "COc1cccc(CNC(=O)c2cccc(C3CC(=O)c4c(cc(OC)c(OC)c4OC)O3)c2)c1", "note": "(configuration not stated)", "growth": "78.7%"},
      {"compound": "COC(=O)C1CC(=O)N(C(=O)Nc2ccc(Cl)cc2Cl)C1", "note": "(configuration not stated)", "growth": "101%"},
      {"compound": "O=C(/C=C\\c1ccc(NCc2ccc(C(=O)O)cc2)cc1)CCl", "growth": "74%"},
      {"compound": "CC1(C)NC(=S)NC1=O", "growth": "111%"},
      {"compound": "Cc1ccc(C(=O)Nc2ccc(CN3CCN(C)CC3)c(C(F)(F)F)c2)cc1C#Cc1cncc2ncccc12", "growth": "-70.6% (active)"},
      {"compound": "COc1ccc(-c2nc(N)n(C(=S)Nc3ccccc3)n2)cc1", "growth": "96.3%"},
      {"compound": "O=C(O)c1ccc(-c2nn(-c3ccc(C(=O)O)cc3)cc2CNc2ccc(Br)cc2)cc1", "growth": "94.1%"},
      {"compound": "CCS(=O)(=O)N[C@@H]1O[C@H](COC(C)=O)C(OC(C)=O)[C@H](OC(C)=O)C1OC(C)=O", "note": "(some centres not stated)", "growth": "94.4%"},
      {"compound": "CCC(C)(C)c1ccc(OCCCCCCN2CCN(c3ccc(C)c(Cl)c3)CC2)cc1", "growth": "82.5%"},
      {"compound": "Cc1ncc(C(=O)Nc2ccc(CN3CCN(C)CC3)c(C(F)(F)F)c2)cc1C#Cc1c(N)ncc2ccccc12", "growth": "-54.4% (active)"},
      {"compound": "COc1ccc2cnc(N)c(C#Cc3cc(C(=O)Nc4ccc(CN5CCN(C)CC5)c(C(F)(F)F)c4)cnc3C)c2c1", "growth": "62.5%"},
      {"compound": "COc1ccc(-c2nc(SCC(C)C)nc(Nc3ccc(C(=O)O)cc3)c2C#N)cc1", "growth": "91%"},
      {"compound": "CCCCCCCCCCCCCCCCC(=O)O.CCCCCCCCCCCCCCCCCC(=O)O.CCCCCCCCCCCCCCCCCC(=O)O.CCCCCCCCCCCCCCCCCC(=O)O.CCCCCCCCCCCCCCCCCC(=O)O.CO[CH-]OC12COC1CC(O)C1(C)C(O)C(OC(C)O)C3=C(C)C(OC(=O)C(O)C([NH-])c4ccccc4)CC(O)(C(OC(=O)c4ccccc4)C21)C3(C)C.[Cu+].[Zn].[Zn].[Zn].[Zn].[Zn]", "note": "(configuration not stated)", "growth": "47.6%"},
      {"compound": "O=C1c2cc([N+](=O)[O-])ccc2-c2cc(Cl)c(NC(=O)C(F)(F)F)cc21", "growth": "107%"},
      {"compound": "CCCNC(=O)Oc1ccc(/C(=C(/C)Cc2ccc(OC)cc2)c2ccc(OCCN3CCCCC3)cc2)cc1", "growth": "81.8%"},
      {"compound": "CC(=O)CCS(=O)c1ccccc1", "note": "(configuration not stated)", "growth": "94.9%"},
      {"compound": "N#CC1=C(N2CCOCC2)NC2c3ccccc3Sc3ccccc3N2C1=N", "note": "(configuration not stated)", "growth": "91.8%"},
      {"compound": "CC(C)(C)OC(=O)N1C/C(=C\\c2ccccc2)C(=O)/C(=C/c2ccccc2)C1", "growth": "81.4%"},
      {"compound": "N#Cc1ccc(NC2c3ccccc3CC2O)cc1", "note": "(configuration not stated)", "growth": "115%"},
      {"compound": "CC([C@H]1CCC2C3CCC4C[C@@H](N)CC[C@]4(C)C3CC[C@@]21C)N(C)C", "note": "(some centres not stated)", "growth": "37.1%"},
      {"compound": "CCN(CC)c1ccc2nc3ccc(N=Nc4ccc(O)cc4)cc3[n+](-c3ccccc3)c2c1", "growth": "81%"},
      {"compound": "CC(C)CSc1nc(-c2ccc(F)cc2)c(C#N)c(N2CCCCC2)n1", "growth": "90.9%"},
      {"compound": "Cc1ccc(C(=O)Nc2ccc(CN3CCN(C)CC3)c(C(F)(F)F)c2)cc1C#Cc1cnc(N)c2ccc(C#N)cc12", "growth": "45%"},
      {"compound": "CCCCCN1CCN(C(CC(=O)c2ccccc2)C(=O)c2ccccc2)CC1", "note": "(configuration not stated)", "growth": "91.5%"},
      {"compound": "COc1ccc2cc(C(C)C(=O)Nc3ccc(S(=O)(=O)Nc4cc(C)on4)cc3)ccc2c1", "note": "(configuration not stated)", "growth": "100%"},
      {"compound": "CN1CCN(Cc2ccc(NC(=O)c3ccc(C#Cc4c(N)ncc5ccc(F)cc45)cc3)cc2C(F)(F)F)CC1", "growth": "-21.1% (active)"},
      {"compound": "CSC1=Nc2c(c(C)c(-c3ccccc3)n2CCCCl)C2=NC(=O)CN12", "growth": "77%"},
      {"compound": "Cc1ncc(C(=O)Nc2ccc(CN3CCN(C)CC3)c(C(F)(F)F)c2)cc1C#Cc1cnc(NC2CC2)c2ncccc12", "growth": "-72.7% (active)"},
      {"compound": "Oc1ccc([S+](c2ccc(O)cc2)c2ccc(O)cc2)cc1", "growth": "114%"},
      {"compound": "Oc1ccc2ccccc2c1/C=N\\Nc1ccccn1", "growth": "16.8%"},
      {"compound": "CCCNC(=O)Oc1ccc(/C(=C(/CC)Cc2ccccc2)c2ccc(OCCN(CC)CC)cc2)cc1", "growth": "71.4%"}
    ]}
  ]
}
